What is called inhibition is the relative decrease from the control value, in per cent.

A short description of assay [1]: antimalarial activity against Dd2 strain (AID 2302;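 active = growth inhibition above 50% at the single 2 µM test dose, taken to imply half-maximal potency below 2 µM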;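 also: 0% = DMSO untreated growth and 100% = chloroquine plus artemisinin killed control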). To be noted: P. falciparum Dd2 in RBCs, LDH growth readout, 72 h; at 2 µM; stronger effect = higher value.
The nature of assay [2]: human hepatoma cell viability loss – ATP luminescence, cytotoxicity control for P. falciparum antimalarial project, primary screen (AID 2303;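 active = inhibition above 50%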;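 also: 0% = DMSO wells and 100% = digitonin-killed cells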). Particulars: HepG2 viability, 24-48 h, at 10 µM, stronger effect = higher value.
The target of assay [3] is L-lactate dehydrogenase (Plasmodium falciparum (isolate CDC / Honduras)) (UniProt Q27743). The assay is described as follows: PfLDH activity inhibition – cell lysate, 3D7 strain, counter-screen for P. falciparum growth inhibition project (AID 2304).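 Also: 0% = vehicle and 100% = reference inhibitor.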 To be noted: P. falciparum 3D7 crude extract, LDH APAD/NBT absorbance; at 2 µM; stronger effect = higher value. On the technique in general: Counterscreens check selectivity or assay interference.
Chain of L-lactate dehydrogenase (Plasmodium falciparum (isolate CDC / Honduras)) (Q27743 whole entry, looked up): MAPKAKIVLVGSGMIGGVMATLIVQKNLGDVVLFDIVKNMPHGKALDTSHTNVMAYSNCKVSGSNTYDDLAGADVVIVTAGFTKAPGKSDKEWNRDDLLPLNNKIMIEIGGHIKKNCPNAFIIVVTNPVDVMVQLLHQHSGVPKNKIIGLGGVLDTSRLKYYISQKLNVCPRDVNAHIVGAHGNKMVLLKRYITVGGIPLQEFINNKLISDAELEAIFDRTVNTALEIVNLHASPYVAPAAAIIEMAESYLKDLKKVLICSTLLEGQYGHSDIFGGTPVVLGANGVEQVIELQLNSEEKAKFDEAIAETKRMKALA

The nature of assay [4]: inhibition of 3D7 malaria parasite growth – strain 3D7 (AID 2306).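 Also: 0% = DMSO wells and 100% = chloroquine plus artemisinin control wells.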 To be noted: P. falciparum 3D7 erythrocytic growth, LDH absorbance, 72 h; at 2 µM; stronger effect = higher value.
Assay [5] deals with Calcium-dependent protein kinase 1 (Plasmodium falciparum (isolate 3D7)) (UniProt P62344). Description: PfCDPK1 kinase inhibitors, biochemical, TCAMS library (AID 1159585; cut-off not given, nearly all actives have IC50 up to about 0.98 µM;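 also: inhibitors leave more ATP so luminescence rises with inhibition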). To be noted: recombinant PfCDPK1, Kinase-Glo ATP depletion luminescence. In general terms: Kinase-Glo measures the ATP left after a reaction by luminescence.
Chain of Calcium-dependent protein kinase 1 (Plasmodium falciparum (isolate 3D7)) (P62344 whole entry, looked up): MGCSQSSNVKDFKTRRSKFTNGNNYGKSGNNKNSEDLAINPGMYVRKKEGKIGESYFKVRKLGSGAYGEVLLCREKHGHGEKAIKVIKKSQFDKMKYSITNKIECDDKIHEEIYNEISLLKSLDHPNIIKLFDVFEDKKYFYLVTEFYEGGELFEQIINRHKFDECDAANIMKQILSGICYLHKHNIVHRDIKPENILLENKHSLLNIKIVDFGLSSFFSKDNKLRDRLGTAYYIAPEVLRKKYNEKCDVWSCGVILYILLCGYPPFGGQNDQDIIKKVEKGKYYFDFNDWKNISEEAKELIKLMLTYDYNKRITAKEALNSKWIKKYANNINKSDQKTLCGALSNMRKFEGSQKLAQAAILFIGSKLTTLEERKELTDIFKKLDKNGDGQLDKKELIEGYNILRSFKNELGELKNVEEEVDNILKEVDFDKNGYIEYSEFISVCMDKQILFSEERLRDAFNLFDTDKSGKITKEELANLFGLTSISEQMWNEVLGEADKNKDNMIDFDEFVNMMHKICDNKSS
For assay [6], the target named is Plasmodium falciparum protein kinase 6 (PK6, PF3D7_1337100) (UniProt Q8IDW1). The assay is described as follows: PfPK6 kinase inhibitors, biochemical, TCAMS library (AID 1159586). Particulars: recombinant PfPK6, Kinase-Glo ATP depletion luminescence.
Chain of Plasmodium falciparum protein kinase 6 (PK6, PF3D7_1337100) (Q8IDW1 1-305): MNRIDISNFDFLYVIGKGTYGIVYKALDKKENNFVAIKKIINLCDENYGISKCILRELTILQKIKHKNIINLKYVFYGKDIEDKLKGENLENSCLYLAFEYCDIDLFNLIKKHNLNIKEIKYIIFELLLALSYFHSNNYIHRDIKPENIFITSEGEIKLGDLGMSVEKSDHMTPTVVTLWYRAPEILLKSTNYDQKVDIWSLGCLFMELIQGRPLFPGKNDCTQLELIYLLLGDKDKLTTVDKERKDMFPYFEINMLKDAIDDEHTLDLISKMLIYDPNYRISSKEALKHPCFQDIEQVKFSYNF
Assay [7] addresses Protein kinase 7 (PK7), Plasmodium falciparum 3D7 (PF3D7_0213400) (UniProt Q7YTF7). The assay is described as follows: inhibition of Plasmodium PK7 catalytic activity – biochemical, TCAMS antimalarial set, Kinase-Glo luminescence (AID 1159587). To be noted: recombinant PfPK7, Kinase-Glo ATP depletion luminescence.
Assay [8] deals with Calcium-dependent protein kinase 4 (Plasmodium falciparum (isolate 3D7)) (UniProt Q8IBS5). The assay is described as follows: PfCDPK4 kinase inhibitors, biochemical, TCAMS library (AID 1159588; cut-off not given, nearly all actives have IC50 up to about 0.91 µM). To be noted: recombinant PfCDPK4, Kinase-Glo ATP depletion luminescence.
Chain of Calcium-dependent protein kinase 4 (Plasmodium falciparum (isolate 3D7)) (Q8IBS5 whole entry, looked up): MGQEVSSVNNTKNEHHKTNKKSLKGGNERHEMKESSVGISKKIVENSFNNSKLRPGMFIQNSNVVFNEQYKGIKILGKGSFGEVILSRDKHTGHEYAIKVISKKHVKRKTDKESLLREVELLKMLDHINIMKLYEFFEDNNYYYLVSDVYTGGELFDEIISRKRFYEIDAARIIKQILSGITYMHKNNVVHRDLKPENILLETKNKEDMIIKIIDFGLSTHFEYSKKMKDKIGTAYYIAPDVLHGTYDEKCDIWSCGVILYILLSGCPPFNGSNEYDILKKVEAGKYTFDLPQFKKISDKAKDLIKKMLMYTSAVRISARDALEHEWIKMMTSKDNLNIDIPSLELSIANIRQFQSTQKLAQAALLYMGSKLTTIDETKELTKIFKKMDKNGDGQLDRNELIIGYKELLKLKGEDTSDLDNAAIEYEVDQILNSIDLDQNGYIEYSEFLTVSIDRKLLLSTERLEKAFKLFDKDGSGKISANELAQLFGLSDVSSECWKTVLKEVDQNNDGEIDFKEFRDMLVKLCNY

Each structure is given as a SMILES string. Unmarked numbers belong to inactive results. For some assays here: Entries with a potency or affinity are not part of this list. Active and inactive are the calls of the source. Unless noted, no rule for the calls is given here.

Chain of Protein kinase 7 (PK7), Plasmodium falciparum 3D7 (PF3D7_0213400) (Q7YTF7 1-343): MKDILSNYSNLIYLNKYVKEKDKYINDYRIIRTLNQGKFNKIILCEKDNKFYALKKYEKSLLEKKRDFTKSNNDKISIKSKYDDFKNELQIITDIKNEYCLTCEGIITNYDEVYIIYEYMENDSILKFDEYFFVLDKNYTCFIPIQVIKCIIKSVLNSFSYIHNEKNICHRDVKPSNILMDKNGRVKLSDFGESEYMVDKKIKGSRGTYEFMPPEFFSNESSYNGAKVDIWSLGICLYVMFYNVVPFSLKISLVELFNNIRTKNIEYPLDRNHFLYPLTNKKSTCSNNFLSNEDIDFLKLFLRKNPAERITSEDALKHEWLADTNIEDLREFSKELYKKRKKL

In the case of `COc1cc2nc(-c3ccccc3)nc(N3CCN(C(=O)c4ccco4)CC3)c2cc1OC`, the growth inhibition in assay [1] is 87% (active); in assay [4], 89% (active). For the same compound, the inhibition in assay [2] was -7%; in assay [3], 7%. Also, the result in assay [5], in assay [6], in assay [7] and in assay [8] was inactive.

`O=C(Nc1cccc(-c2cccc(-c3nc4ccc(C(F)(F)F)cc4[nH]3)c2)c1)c1cccnc1Cl`: the growth inhibition in assay [1] was 58% (active); in assay [4] it was 95% (active). Further, the inhibition in assay [2] was 56% (active); in assay [3] it was 1%. Moreover, the outcome in assay [5], in assay [6], in assay [7] and in assay [8] was inactive.

Consider `COc1ccc(-c2ccc(NC(=O)c3cccc(C#N)c3)cc2)cc1CN1CCCN(C)CC1`, for which the growth inhibition in assay [1] is 70% (active); in assay [4], 102% (active). For the same compound, the figures for the inhibition in assay [2] and in assay [3] were 26% and 6%, respectively. The outcome in assay [5], in assay [6], in assay [7] and in assay [8] was inactive.

On to `CS(=O)(=O)CCNCc1cc(-c2cc3ncnc(Nc4ccc(OCc5cccc(F)c5)c(Cl)c4)c3s2)cs1`, for which the figures for the growth inhibition in assay [1] and in assay [4] were 48% and 99% (active), respectively. Moreover, the inhibition is 8% in assay [2] and -2% in assay [3]. Moreover, the outcome in assay [5], in assay [6], in assay [7] and in assay [8] was inactive.

As for `CC1=C(C(=O)Nc2cc3cn[nH]c3cc2F)C(c2cccc(NS(C)(=O)=O)c2)CC(=O)N1` (configuration not stated), the growth inhibition in assay [1] is 97% (active); in assay [4], 96% (active). The results for the inhibition in assay [2] and in assay [3] were -10% and -4%, respectively. In addition, the outcome in assay [5], in assay [6], in assay [7] and in assay [8] was inactive.

On to `N#Cc1ccc(NC(=O)N2CCCN(CCCCCNC(=O)/C=C/c3ccc(Cl)c(Cl)c3)CC2)cc1`, for which the growth inhibition in assay [1] was 4%; in assay [4] it was 100% (active). Also, the inhibition was 32% in assay [2] and 0% in assay [3]. Further, the result in assay [5], in assay [6], in assay [7] and in assay [8] was inactive.

As for `O=C(COc1ccc(C(=O)c2ccccc2)cc1)Nc1nccs1`, the growth inhibition in assay [1] is 18%; in assay [4], 94% (active). Further, the inhibition in assay [2] is 0%; in assay [3], 2%. For the same compound, the result in assay [5], in assay [6], in assay [7] and in assay [8] was inactive.

With `COc1ccccc1CCNc1nc(C)cc(N[C@@H](CC(C)C)C(=O)NCCc2ccccc2)n1`, the values for the growth inhibition in assay [1] and in assay [4] were 81% (active) and 97% (active), respectively. The inhibition is 12% in assay [2] and -2% in assay [3]. Moreover, the result in assay [5], in assay [6], in assay [7] and in assay [8] was inactive.

Turning to `COc1cc(N)c(Cl)cc1C(=O)NCC1CCN(c2nc(C)cc(C)n2)CC1`, the growth inhibition in assay [1] is 95% (active); in assay [4] it was 96% (active). For the same compound, the inhibition was -6% in assay [2] and 4% in assay [3]. The result in assay [5], in assay [6], in assay [7] and in assay [8] was inactive.

Take `COCCN1CCC(N(Cc2ccc(-c3ccc(C(F)(F)F)cc3)cc2)C(=O)Cn2c(CCc3cccc(F)c3F)cc(=O)c3c2CCC3)CC1`: the growth inhibition was 48% in assay [1] and 85% (active) in assay [4]. In addition, the results for the inhibition in assay [2] and in assay [3] were 31% and -5%, respectively. In addition, the result in assay [5], in assay [6], in assay [7] and in assay [8] was inactive.

With `CN(C)c1ccc2c(c1)Sc1cc(N(C)C)ccc1N2C(=O)CCCC(=O)O`, the growth inhibition in assay [1] was 81% (active); in assay [4], 96% (active). Further, the inhibition was -4% in assay [2] and -6% in assay [3]. The outcome in assay [5], in assay [6], in assay [7] and in assay [8] was inactive.

Turning to `O=c1[nH]c(=O)n2c(nc3ccccc32)[nH]1`, the growth inhibition is -1% in assay [1] and 95% (active) in assay [4]. Further, the inhibition in assay [2] was 21%; in assay [3], 6%. In addition, the result in assay [5], in assay [6], in assay [7] and in assay [8] was inactive.

As to `COc1ccc(CNCCc2cccs2)cc1-c1ccc(OC)c(S(=O)(=O)NCCN2CCCC2)c1`, the growth inhibition in assay [1] was 19%; in assay [4] it was 96% (active). The inhibition in assay [2] was 16%; in assay [3] it was 1%. In addition, the outcome in assay [5], in assay [6], in assay [7] and in assay [8] was inactive.

With `CN(C)CCNCc1nc(-c2ccc3c(Nc4ccc(Cl)cc4F)ccnc3c2)cs1`, the growth inhibition in assay [1] is 100% (active); in assay [4] it was 101% (active). Also, the results for the inhibition in assay [2] and in assay [3] were -2% and -9%, respectively. For the same compound, the result in assay [5], in assay [6], in assay [7] and in assay [8] was inactive.

Regarding `O=C(Nc1ccc(Cl)cc1)Nc1ccc(-c2ccc(-c3nc4ccccc4[nH]3)cc2)cc1`, the growth inhibition was 99% (active) in assay [1] and 101% (active) in assay [4]. Further, the values for the inhibition in assay [2] and in assay [3] were 47% and 0%, respectively. For the same compound, the outcome in assay [5], in assay [6], in assay [7] and in assay [8] was inactive.

Take `COc1cc(C)c(C(O)CNC(C)CCc2ccccc2)cc1C` (configuration not stated): the growth inhibition in assay [1] and in assay [4] was 98% (active) throughout. Besides, the inhibition in assay [2] was 1%; in assay [3] it was -2%. In addition, the outcome in assay [5], in assay [6], in assay [7] and in assay [8] was inactive.

Turning to `Cc1cccc2[nH]c(-c3ccc(-c4cccc(NC(=O)NCc5ccc(F)cc5)c4)cc3)nc12`, the growth inhibition in assay [1] is 100% (active); in assay [4], 101% (active). In addition, the inhibition is 82% (active) in assay [2] and -1% in assay [3]. Further, the result in assay [5], in assay [6], in assay [7] and in assay [8] was inactive.

Regarding `O=C(Cn1cnc2c(nnn2Cc2ccccc2F)c1=O)Nc1ccc2c(c1)OCCO2`, the growth inhibition in assay [1] is 1%; in assay [4], 86% (active). Besides, the inhibition is -6% in assay [2] and -2% in assay [3]. Also, the result in assay [5], in assay [6], in assay [7] and in assay [8] was inactive.

Regarding `Cc1cc(CNCCCCCCCNCc2ccc(Cl)cc2)ccc1O`, the growth inhibition in assay [1] is 0%; in assay [4] it was 97% (active). For the same compound, the inhibition in assay [2] was 13%; in assay [3], -4%. In addition, the outcome in assay [5], in assay [6], in assay [7] and in assay [8] was inactive.
